CCT chaperon mod – modulators of cytosolic chaperonin (CCT/TRiC) activity; AID 651819; purified chaperonin ATPase assay, HTRF ADP detection, 30 min; actives 0.3% (n = 360,000); activity change, % (no concentration beside the values), hits read low; in the data active = activity change below about -30%
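TRiC at 40 or 20 nM final (batch-dependent) in 30 mM Tris pH 7.4, 100 mM KCl, 5 mM MgCl2, 1 mM DTT, with compound at single 76 uM and 10 uM ATP, 30 min at 37 deg C. ADP detected by HTRF Transcreener, 665/615 ratio.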
VDR inhibitor – blocks the human vitamin D receptor; AID 504847; VDR-SRC2-3 peptide fluorescence polarization, 2 h; Potency, µM, inactives show max response, negative = inhibition, actives largely listed as inhibitors; actives 0.93% (n = 400,000); P11473; note: potency is the fitted concentration of half-maximal effect
Target sequence (P11473 whole entry, looked up): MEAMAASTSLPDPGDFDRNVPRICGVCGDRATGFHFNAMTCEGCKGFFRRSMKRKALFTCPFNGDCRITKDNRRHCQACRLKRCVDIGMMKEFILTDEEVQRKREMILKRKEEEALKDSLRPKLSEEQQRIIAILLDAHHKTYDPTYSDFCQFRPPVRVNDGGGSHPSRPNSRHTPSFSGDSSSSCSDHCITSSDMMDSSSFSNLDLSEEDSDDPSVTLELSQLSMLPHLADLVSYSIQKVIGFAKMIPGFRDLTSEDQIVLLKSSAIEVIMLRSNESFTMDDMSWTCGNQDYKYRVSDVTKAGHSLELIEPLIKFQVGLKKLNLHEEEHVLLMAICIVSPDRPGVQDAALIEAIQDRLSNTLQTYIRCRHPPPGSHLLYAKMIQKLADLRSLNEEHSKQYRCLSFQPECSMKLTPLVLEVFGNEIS
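Measured by FP: displacement of SRC2-3 coactivator peptide from VDR by library compounds, following a two-hour ambient incubation.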
MmCpn inh – inhibitors of Methanococcus maripaludis chaperonin TRiC (MmCpn); purified Mm-Cpn ATPase, ADP Transcreener TR-FRET; Potency, µM (top dose mostly 76.9 µM), inactives show at the top dose activity, negative = inhibition, most hits filed as inhibitors; actives 0.031% (n = 330,000); AID 504842; note: potency is the fitted concentration of half-maximal effect; nearly all actives have a fitted effect of over 80% in size
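Measured: ADP formation by purified Mm-CPN. Conditions: 25 nM protein, 10 uM ATP, Tris pH 7.4 with Mg2+, K+ and DTT, 37°C for 30 min. Detection: Transcreener HTRF after 30 min at room temperature.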
Sfp inh – inhibitors of Bacillus subtilis Sfp phosphopantetheinyl transferase; Biochemical Sfp PPTase activity, qHTS; Q9F4F7; Potency, µM, for the others: largest response in the series, negative = inhibition, actives largely listed as inhibitors; actives 3.5% (n = 310,000);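 note: the enzyme is Sfp with the accession as filed and its product quenches rhodamine fluorescence; potency is the fitted concentration of half-maximal effect; 0% = enzyme reaction without inhibitor and -100% = no enzyme wells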
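Step 1, compound plus 15 nM Sfp-PPTase, 15 min, room temperature. Step 2, add rhodamine-CoA (5 uM) and BHQ-2-YbbR (12.5 uM). Step 3, read 525/598 nm fluorescence at 0 and 30 min.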
PLK1 PBD block – inhibitors of human PLK1 polo-box domain binding. P53350. Plk1 PBD binding of FITC phosphopeptide, fluorescence polarization. Potency, µM, for inactives: max response, negative = inhibition, usual class: inhibitors. actives 2.8% (n = 360,000). AID 720504; note: potency is the fitted concentration of half-maximal effect; series mostly up to about 57 µM; nearly all actives have a fitted effect of over 65% in size
G9a block – blocks human histone lysine methyltransferase G9a. Q96KQ7. G9a H3K9 monomethylation, AlphaScreen, 2 h. Potency, µM (titrated, usually from 102 µM), for the others: at the highest dose activity, negative = inhibition, hits mostly inhibitors. actives 8.8% (n = 350,000). AID 504332; note: potency is the fitted concentration of half-maximal effect; nearly all actives have a fitted effect of over 75% in size
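Quantitative HTS format: methyltransferase activity on a biotin-tagged H3K9 peptide is measured by AlphaScreen, using a rabbit anti-monomethyl-H3K9 antibody with streptavidin donor and anti-IgG acceptor beads. Final levels are 20 nM enzyme, 500 nM peptide, 20 uM SAM; 2 h RT.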
Numbers without * were called inactive; ? = inconclusive; · = no result given; ! = not active in a repeat; [ ] = dose if it differs, or a comment. The list is not random: actives were taken first. Their share in the collection is about 10%. Unless noted, calls come from the whole dose curve; as a rule, active = well fitted curve in the direction sought with a large enough effect; inconclusive = small, poorly fitted or top-dose-only effect, or another doubt; inactive = no such curve, though single readings can be large; an effect the other way counts as inactive or inconclusive. Unless noted, % is set by controls: 0 for no effect and ±100 for the full control effect.

SMILES	CCT chaperon mod	VDR inhibitor	MmCpn inh	Sfp inh	PLK1 PBD block	G9a block
NC(=O)c1ccc(NC(=O)CNc2cc(S(=O)(=O)N3CCOCC3)ccc2N2CCCC2)cc1	-8	30%	·	·	-5%	·
CCCCC#Cc1nc(NC)c2ncn([C@@H]3O[C@H](CO)[C@@H](O)[C@H]3O)c2n1	·	-3%	·	·	·	?
COc1ccc(OC)c(CNC(=O)c2cc3cc4ccc(OC)cc4nc3o2)c1	·	-7%	·	·	·	5%[59 µM]
O=C(CNCCN1CCOCC1)Nc1ccccc1Sc1ccccc1	1	0%	-2%	56µM*	-15%	1.8µM*
CCCCCCCCC(=O)N/N=C(\C)c1cccnc1	1	4%	-13%	7%	-8%	10µM*
Cn1cnnc1Sc1ccc(C(=O)OCC(=O)Nc2ccccc2)cc1[N+](=O)[O-]	-3	-8%	-4%	2%	?	-4%[59 µM]
O=C(Nc1ccc(Cl)cc1)N(CCCN1CCOCC1)Cc1cccs1	-1	-13%	-2%	-10%	-8%	9%
CCOC(=O)C1CCN(Cc2cn[nH]c2-c2ccc(C)cc2)CC1	-1	-7%	-2%	-8%	1%	-26%[2.33 µM]
CCOC(=O)c1[nH]c(C)c(/C(O)=C2\C(=O)C(=O)N(CCCN3CCOCC3)C2c2cccnc2)c1C (configuration not stated)	0	-2%	-1%	5%	-9%	22µM*
Nc1nnc(SCC(=O)N2CCN(c3ccccc3)CC2)s1	-3	-18%	0%	11%	-2%	50µM*
O=C1c2ccccc2C(Cc2ccnc(F)c2)(Cc2ccnc(F)c2)c2ccccc21	·	·	·	8%	·	·
CC(C(=O)NC(=O)NC1CCCCC1)N1CCN(c2ccc(O)cc2)CC1 (configuration not stated)	1	-4%	0%	·	-11%	1.3µM*
O=C(Nc1ccc(N2CCCC2)cc1)c1ccccc1[N+](=O)[O-]	-1	-17%	-5%	21%	-1%	13µM*
C#CCOCCOCCOCCNc1nc(N2CCN(C(=O)Cn3cc(CCCN=C(N)N)nn3)CC2)nc(N2CCN(C(=O)[C@H](CCCCN)n3cc(CC(C)O)nn3)CC2)n1 (some centres not stated)	-1	-17%	0%	·	-5%	16%[2.33 µM]
N#Cc1c(-c2ccco2)nc(SCc2ccc(F)cc2)[nH]c1=O	-2	-10%	-16%	10%	24µM*	0%[12.7 µM]
O=C(O)c1ccccc1Nc1ccc(CCc2ccc(Cl)c(Cl)c2)cc1	·	35µM*	·	4%	·	·
Cc1ccccc1-n1cc(-c2ccccc2)nc1SCC(=O)Nc1ccc(F)cc1	·	21%	·	·	·	?
CCC(=O)Nc1ccc2c(c1)nc1n2CCN(CCOC)C1	-1	-23%	-1%	10%	-10%	32µM*
CCCCc1nnc2c(N(C)S(=O)(=O)c3ccccc3)nc3ccccc3n12	2	5%	2%	8%	-8%	71µM*
Cc1ccc2[nH]c(C)c(/C=C/c3cc[n+](C)cc3)c2c1	0	-25%	-2%	-11%	94%	-100%
O=c1oc2cc(O)ccc2s1	0	28µM*!	-2%	-27%	-19%	4%[2.33 µM]
Clc1ccccc1/C=N/NC1=Nc2cccc3cccc1c23	2	-4%	-3%	-1%	-5%	6%[59 µM]
O=C(O)[C@@H]1CSCN1	·	13%	·	56µM*	·	-2%[12.7 µM]
COc1ccc(/C=C2\SC(=N)N(c3ccc(F)cc3)C2=O)cc1OC	-4	4%	0%	7%	-15%	-22%[59 µM]
CCN(C(=O)C=Cc1ccco1)c1ccccc1	-1	-10%	·	·	-24%	·
O=C(CCCN1C(=O)S/C(=C/C=C/c2ccccc2)C1=O)Nc1ccc(C(=O)O)cc1	-3	32µM*	-1%	14%	30µM*	41%
COc1ccc(Cl)cc1C(=O)Nc1ccc(Br)c(C)n1	0	-15%	0%	-7%	24µM*	0%
CC1(C)CC(=O)c2cc(C(=O)O)c(=O)n(-c3ccccc3)c2C1	-2	-10%	1%	6%	-11%	-31%[59 µM]
CC(=O)Nc1cc(NC(C)=O)cc(C(=O)N2CCCC3CCCCC32)c1 (configuration not stated)	1	-3%	1%	5%	-21%	50µM*

Bioassay records (PubChem BioAssay)
